From PubChem BioAssay (Tox21) come the findings set out here.

Structures are written as SMILES. Inconclusive results are not listed. Active and inactive are the calls of the source. Calls follow the shape of the dose curve; as a rule, active = well fitted inhibition curve with a large enough effect in the signal ratio in the repeat runs (not every such curve was filed as active); inconclusive = weak or mixed curves, or effect the other way; inactive = no such curve, though single readings can be large or run the other way; the % refers to the signal ratio.
% is scaled to controls: 0 for no effect and ±100 for the full control effect; potency is read from the fitted curve at half-maximal effect.

Chain of Bile acid receptor (Homo sapiens) (Q96RI1 whole entry, looked up): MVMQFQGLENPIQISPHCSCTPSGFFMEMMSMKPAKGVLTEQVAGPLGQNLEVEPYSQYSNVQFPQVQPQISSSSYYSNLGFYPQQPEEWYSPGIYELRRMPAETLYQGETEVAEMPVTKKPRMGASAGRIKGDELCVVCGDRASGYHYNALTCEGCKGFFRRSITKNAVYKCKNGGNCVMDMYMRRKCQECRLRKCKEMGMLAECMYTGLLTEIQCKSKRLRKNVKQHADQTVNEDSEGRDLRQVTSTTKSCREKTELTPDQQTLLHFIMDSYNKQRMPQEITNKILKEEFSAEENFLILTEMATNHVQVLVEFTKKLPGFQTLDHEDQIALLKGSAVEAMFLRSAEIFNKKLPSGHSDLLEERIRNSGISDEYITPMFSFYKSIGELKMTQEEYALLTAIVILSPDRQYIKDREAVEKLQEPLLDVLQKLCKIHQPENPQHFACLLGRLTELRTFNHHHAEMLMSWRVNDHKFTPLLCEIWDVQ

The target in the experiment is Bile acid receptor (Homo sapiens) (UniProt Q96RI1). In words: qHTS assay to identify small molecule antagonists of the farnesoid-X-receptor (FXR) signaling pathway (AID 743217). To be noted: HEK293T FXR-UAS-bla, beta-lactamase ratio, CDCA-stimulated, 16 h; series mostly up to 62.6 µM; activity change, negative = inhibition: at the top concentration. An excerpt:
U.S. Tox21 Program National Center for Advancing Translational Sciences [NCATS] NIH Chemical Genomics Center [NCGC] U.S. Environmental Protection Agency [EPA] National Institutes of Environmental Health Sciences [NIEHS] National Toxicology Program [NTP] U.S. Food and Drug Administration [FDA] Tox21 Assay Overview: The farnesoid-X-receptor (FXR), a nuclear hormone receptor, is highly expressed in liver, intestine, kidney and adrenal cortex. Natural ligands of FXR are the bile acids (Cholic acid, Chenodeoxy cholic acid etc). FXR is an important regulator of diverse metabolic pathways, including the bile acid homeostasis, lipid and glucose metabolisms. FXR regulates the expression of target genes by binding either as a monomer or as a heterodimer with the retinoid X receptor (RXR). Numerous studies have reported that FXR exerts protective function during cholestasis, diabetes, liver regeneration, and cancer. To identify compounds that inhibit FXR signaling, GeneBLAzer FXR-UAS-bla HEK 293T cell line (Invitrogen, Carlsbad, CA) containing a beta-lactamase reporter gene under the control of a UAS response element was used to screen the Tox21 10K compound library.
Tox21 Assay Protocol Summary: FXR-bla cells were dispensed at 5000 cells/5uL/well in 1536-well black wall/clear bottom plates using a Multidrop Combi (Thermo Fisher Scientific, Waltham, MA) dispenser. After the assay plates were incubated at 37C and 5% CO2 for 5 h, 23 nL of compounds dissolved in DMSO, positive controls or DMSO only was transferred to the assay plate by a Pintool station (Kalypsys, San Diego, CA), followed by addition of 1 uL Chenodeoxycholic acid (50 uM, final concentration in the wells). The assay plates were incubated at 37C for 16 h. After 1 uL of LiveBLAzerTM B/G FRET substrate was added using a Bioraptr Flying Reagent Dispenser (FRD) workstation (Beckman Coulter, Indianapolis, IN), the plates were incubated at room temperature for 2 h, and fluorescence intensity was measured by an Envision plate reader (PerkinElmer, Shelton, CT).
Background: qHTS replaces the single test concentration by a dilution series.
Turning to `CCCn1cnc2c1c(=O)n(CCCCC(C)=O)c(=O)n2C`, the “activity change, negative = inhibition” value is 0.342% (inactive).
Still for that read-out and setting: under `C1CCCNCCC1` stands 1.06% (inactive); under `O=C(O)c1ccccc1Cl`, -14.3% (inactive).
For `Cc1oc2c(NC(=O)c3c(Cl)cccc3Cl)cccc2c1C(C)(C)O`, the Potency was 38.9 µM (active).
Consider `O=C(O)CNCC(=O)O`, for which the activity change, negative = inhibition is -18.1% [at 5.95 µM] (inactive).
Turning to `CC1OC(=O)C(C)OC1=O` (stereo not given), the “activity change, negative = inhibition” value was -0.974% (inactive).
On to `Nc1cccc([N+](=O)[O-])c1`, for which the “activity change, negative = inhibition” value is 8.17% (inactive).
On to `Clc1ccc2c(c1)CCc1cccnc1C2=C1CCNCC1`, for which the Potency is 29.8 µM (active).
Turning to `Nc1c(CC(=O)O)cccc1C(=O)c1ccc(Br)cc1`, the “activity change, negative = inhibition” value was 0.619% (inactive).
In the case of `C[C@@H](c1ncncc1F)C(O)(Cn1cncn1)c1ccc(F)cc1F` (stereo not given in full), the “activity change, negative = inhibition” value was 1.25% (inactive).
Still for that read-out and setting: the result for `Cc1cccc(C)c1NC(=O)CN(CC(=O)O)CC(=O)O` reads 1.97% (inactive); that for `NS(=O)(=O)c1ccc(N2CCCCS2(=O)=O)cc1`, 3.02% (inactive).
In the case of `CC1CCC(=O)C1=O` (stereo not given), the “activity change, negative = inhibition” value is -10.9% [at 81.1 µM] (inactive).
On the same count and under the same terms, under `COc1cc(Cl)ccc1Oc1ccc(Cl)cc1Cl` stands -13.5% (inactive); under `O=C1CCC(=O)O1`, 0.0611% [at 81.1 µM] (inactive).
As to `Cn1c(=O)cc(Oc2ccc(F)cc2F)c2cnc(NCC(C)(C)O)nc21`, the Potency is 43.6 µM (active).
On to `COc1cc(Cl)c(OC)cc1N`, for which the “activity change, negative = inhibition” value was 4.59% (inactive).
Still for that read-out and setting: the result for `CCCCCCCCO[C@@H]1O[C@H](CO)[C@@H](O)[C@H](O)[C@H]1O` reads -2.87% (inactive).
Still for that read-out and setting: under `C=C1[C@H]2CC[C@@H]3[C@H]2C(C)(C)CCC[C@]13C` stands 9.01% (inactive); under `O=C1C(O)=C(O)C(=O)C(O)=C1O`, -0.261% (inactive); under `CC(C)Nc1ccc(NC(C)C)c2c1C(=O)c1ccccc1C2=O`, 3.1% (inactive).
Regarding `CCN(CC)c1ccc(C(=C2C=CC(=[N+](CC)CC)C=C2)c2cc(S(=O)(=O)O)ccc2S(=O)(=O)[O-])cc1`, the “activity change, negative = inhibition” value is 10.5% (inactive).
`CCN(CC)c1ccc2c(-c3ccccc3C(=O)O)c3ccc(=[N+](CC)CC)cc-3oc2c1`: the “activity change, negative = inhibition” value is -4.93% (inactive).
Same read-out and setting: under `O=[N+]([O-])c1ccc(NCCO)c(OCCO)c1` stands 1.19% (inactive).
Same read-out and setting: the result for `CCCCNc1ccc(C(=O)OCCOCCOCCOCCOCCOCCOCCOCCOCCOC)cc1` reads -5.38% (inactive).
The same measure, in the same setting: under `Nc1ccccc1S(=O)(=O)c1ccccc1` stands 2.93% (inactive); under `CCCCC1=NC2(CCCC2)C(=O)N1Cc1ccc(-c2ccccc2-c2nn[nH]n2)cc1`, -0.777% (inactive).
Regarding `CCCCO`, the “activity change, negative = inhibition” value is 2.32% (inactive).
With `CC1(c2ccccc2)OC(C(=O)O)=CC1=O` (stereo not given), the “activity change, negative = inhibition” value was -11.6% (inactive).
Still for that read-out and setting: under `COc1ccc(C)cc1[N+](=O)[O-]` stands 4.86% [at 81.1 µM] (inactive).
`Nc1ncn([C@H]2C[C@H](O)[C@@H](CO)O2)c(=O)n1`: the Potency was 10.6 µM (active).
Consider `CCOC(=O)C(F)(F)F`, for which the “activity change, negative = inhibition” value was 6.76% (inactive).
`CN(C)CCN(Cc1ccc(Cl)cc1)c1ccccn1`: the “activity change, negative = inhibition” value is -12.4% (inactive).
Still for that read-out and setting: under `CC1=CCCC(C)(C)C12CCC(C)O2` (stereo not given) stands -6.03% (inactive); under `O=C(OCCCCCCOC(=O)c1ccccc1)c1ccccc1`, -12.3% (inactive).
In the case of `NC(=O)C(c1ccccc1)(c1ccccc1)[C@@H]1CCN(CCc2ccc3c(c2)CCO3)C1`, the “activity change, negative = inhibition” value was -18.2% (inactive).
Turning to `CCCOC(C(=O)OC1CCN(C)CC1)(c1ccccc1)c1ccccc1`, the “activity change, negative = inhibition” value was -5.94% (inactive).
Regarding `C#Cc1cccc(Nc2ncnc3cc(OCCOC)c(OCCOC)cc23)c1`, the “activity change, negative = inhibition” value was -13.8% (inactive).
On the same count and under the same terms, under `CC(C)(C)Cl` stands 0.576% [at 81.1 µM] (inactive); under `O=C(O)C1(C(=O)O)CCC1.[NH2-].[NH2-].[Pt+2]`, 1.67% (inactive).
